From publication PMC7862700, “An all-to-all approach to the identification of sequence-specific readers for epigenetic DNA modifications on cytosine”

Key:
Experiment in all cases: DAPPL (digital affinity profiling via proximity ligation, sequencing); 10 mM Tris-HCl pH 7.5, 50 mM NaCl, 1 mM DTT, 4% glycerol, room temperature, 30 min; GST-TFs on glutathione beads, 16-mer random dsDNA library, 0.1% formaldehyde crosslink after washing; high values mean tight binding
Details in all cases: protein: recombinant; tags: N-terminal GST; dsDNA, one strand shown
[1] = molecular target: T1, ERF (Homo sapiens, UniProt P50548 1-548)
T1 sequence: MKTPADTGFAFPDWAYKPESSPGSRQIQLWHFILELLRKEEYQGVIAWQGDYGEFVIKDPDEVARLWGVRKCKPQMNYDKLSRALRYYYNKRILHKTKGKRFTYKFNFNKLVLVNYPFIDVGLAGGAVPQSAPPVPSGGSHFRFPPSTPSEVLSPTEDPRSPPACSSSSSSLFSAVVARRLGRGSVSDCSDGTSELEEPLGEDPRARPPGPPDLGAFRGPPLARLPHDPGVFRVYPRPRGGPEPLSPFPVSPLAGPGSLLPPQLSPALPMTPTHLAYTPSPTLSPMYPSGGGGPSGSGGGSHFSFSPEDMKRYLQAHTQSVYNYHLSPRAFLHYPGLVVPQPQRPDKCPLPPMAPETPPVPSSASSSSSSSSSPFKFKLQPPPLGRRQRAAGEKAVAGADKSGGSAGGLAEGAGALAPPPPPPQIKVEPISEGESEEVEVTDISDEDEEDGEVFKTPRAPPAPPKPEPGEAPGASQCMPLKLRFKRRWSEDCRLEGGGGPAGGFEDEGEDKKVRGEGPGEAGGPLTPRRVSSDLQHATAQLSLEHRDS
Outline: (§1)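 Binding signal is given per hexamer as its read frequency for a factor divided by its frequency in the tag-only sample. GST-fused human transcription factors were expressed in yeast, captured on glutathione beads, barcoded with DNA and pooled with that sample, then incubated with 200 nmole of a 16-mer random double-stranded DNA library in Tris/NaCl/DTT/glycerol buffer for 30 min at room temperature. The pools were then washed, crosslinked, proximity-ligated, amplified by PCR and sequenced on an Illumina NextSeq500.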

[2] = molecular target: T2, ETV3L (Homo sapiens, UniProt Q6ZN32 1-361)
T2 sequence: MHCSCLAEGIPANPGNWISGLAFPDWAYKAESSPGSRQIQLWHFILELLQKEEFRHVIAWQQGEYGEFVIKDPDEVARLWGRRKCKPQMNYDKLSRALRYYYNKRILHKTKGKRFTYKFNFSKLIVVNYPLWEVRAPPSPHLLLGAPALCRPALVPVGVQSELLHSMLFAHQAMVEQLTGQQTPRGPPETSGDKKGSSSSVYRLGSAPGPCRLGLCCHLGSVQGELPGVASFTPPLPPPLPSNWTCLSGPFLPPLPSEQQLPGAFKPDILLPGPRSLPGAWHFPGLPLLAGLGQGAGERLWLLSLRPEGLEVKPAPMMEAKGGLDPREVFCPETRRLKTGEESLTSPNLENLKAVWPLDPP
Outline: as §1

[3] = molecular target: T3, ETS2 (Homo sapiens, UniProt P15036 1-469)
T3 sequence: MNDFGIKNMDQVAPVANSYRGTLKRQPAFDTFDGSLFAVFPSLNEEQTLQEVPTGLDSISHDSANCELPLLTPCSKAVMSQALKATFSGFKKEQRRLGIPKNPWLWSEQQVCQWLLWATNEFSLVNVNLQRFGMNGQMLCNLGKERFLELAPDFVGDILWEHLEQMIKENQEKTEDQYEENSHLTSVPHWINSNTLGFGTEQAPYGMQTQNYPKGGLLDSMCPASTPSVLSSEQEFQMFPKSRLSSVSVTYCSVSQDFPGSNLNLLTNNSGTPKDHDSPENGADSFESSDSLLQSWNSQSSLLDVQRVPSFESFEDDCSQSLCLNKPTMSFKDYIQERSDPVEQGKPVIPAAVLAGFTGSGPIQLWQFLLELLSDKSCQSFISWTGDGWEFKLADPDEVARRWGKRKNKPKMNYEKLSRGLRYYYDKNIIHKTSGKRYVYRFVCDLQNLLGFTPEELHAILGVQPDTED
Outline: as §1

[4] = molecular target: T4, SPDEF (Homo sapiens, UniProt O95238 1-335)
T4 sequence: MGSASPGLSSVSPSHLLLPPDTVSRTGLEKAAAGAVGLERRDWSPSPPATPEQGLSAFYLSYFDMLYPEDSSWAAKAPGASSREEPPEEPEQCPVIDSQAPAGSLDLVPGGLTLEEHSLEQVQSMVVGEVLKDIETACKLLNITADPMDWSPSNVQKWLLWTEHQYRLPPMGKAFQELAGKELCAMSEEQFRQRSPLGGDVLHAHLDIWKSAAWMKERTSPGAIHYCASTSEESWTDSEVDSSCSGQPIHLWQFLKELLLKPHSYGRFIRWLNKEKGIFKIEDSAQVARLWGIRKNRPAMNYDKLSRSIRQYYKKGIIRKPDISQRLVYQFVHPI
Outline: as §1

[5] = molecular target: T5, ETV7 (Homo sapiens, UniProt Q9Y603 1-341)
T5 sequence: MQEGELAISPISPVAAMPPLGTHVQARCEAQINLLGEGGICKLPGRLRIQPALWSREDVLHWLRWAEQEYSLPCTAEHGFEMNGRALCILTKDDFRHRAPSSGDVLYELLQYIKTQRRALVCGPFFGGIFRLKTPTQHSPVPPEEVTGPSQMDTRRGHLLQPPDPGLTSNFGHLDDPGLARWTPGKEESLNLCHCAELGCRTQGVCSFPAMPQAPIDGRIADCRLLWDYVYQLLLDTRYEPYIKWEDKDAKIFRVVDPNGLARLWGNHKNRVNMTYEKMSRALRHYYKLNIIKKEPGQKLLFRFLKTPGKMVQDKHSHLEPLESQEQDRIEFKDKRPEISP
Outline: as §1

[6] = molecular target: T6, ELF5 (Homo sapiens, UniProt Q9UKW6-2 1-255)
T6 sequence: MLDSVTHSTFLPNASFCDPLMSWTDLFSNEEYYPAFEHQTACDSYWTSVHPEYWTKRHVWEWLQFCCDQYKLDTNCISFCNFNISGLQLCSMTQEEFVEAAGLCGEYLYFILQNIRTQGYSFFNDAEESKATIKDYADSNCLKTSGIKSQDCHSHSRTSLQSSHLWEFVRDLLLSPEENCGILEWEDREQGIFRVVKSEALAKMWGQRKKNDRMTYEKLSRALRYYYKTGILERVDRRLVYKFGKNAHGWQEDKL
Outline: as §1

[7] = molecular target: T7, ETV3 (Homo sapiens, UniProt P41162-2 1-143)
T7 sequence: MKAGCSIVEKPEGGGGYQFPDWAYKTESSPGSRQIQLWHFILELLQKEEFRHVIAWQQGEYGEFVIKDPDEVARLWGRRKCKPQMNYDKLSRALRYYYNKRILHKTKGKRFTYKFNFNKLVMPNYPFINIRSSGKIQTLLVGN
Outline: as §1

[8] = molecular target: ETV6 (Homo sapiens, UniProt P41212 1-452)
Chain of ETV6 (P41212 whole entry): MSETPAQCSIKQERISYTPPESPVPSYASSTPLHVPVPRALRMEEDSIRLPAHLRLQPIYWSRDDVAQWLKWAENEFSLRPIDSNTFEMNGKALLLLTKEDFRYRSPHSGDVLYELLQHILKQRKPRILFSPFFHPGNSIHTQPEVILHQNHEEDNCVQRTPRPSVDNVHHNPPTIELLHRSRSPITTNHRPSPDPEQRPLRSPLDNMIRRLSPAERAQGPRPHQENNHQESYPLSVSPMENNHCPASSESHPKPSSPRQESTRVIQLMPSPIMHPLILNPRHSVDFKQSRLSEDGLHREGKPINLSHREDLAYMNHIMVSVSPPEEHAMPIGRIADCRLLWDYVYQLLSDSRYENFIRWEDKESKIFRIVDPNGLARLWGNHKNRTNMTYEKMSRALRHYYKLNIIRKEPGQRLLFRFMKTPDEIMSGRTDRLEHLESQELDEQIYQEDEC
Outline: as §1

| Sequence | binding signal [1] | binding signal [2] | binding signal [3] | binding signal [4] | binding signal [5] | binding signal [6] | binding signal [7] | binding signal [8] |
| --- | --- | --- | --- | --- | --- | --- | --- | --- |
| CTCAAT | 1.22 fold enrichment (6-mer frequency, TF over GST control) | 1.36 fold enrichment (6-mer frequency, TF over GST control) | 1.21 fold enrichment (6-mer frequency, TF over GST control) | 1.21 fold enrichment (6-mer frequency, TF over GST control) | 1.16 fold enrichment (6-mer frequency, TF over GST control) | 1.27 fold enrichment (6-mer frequency, TF over GST control) | 1.2 fold enrichment (6-mer frequency, TF over GST control) | 1.23 fold enrichment (6-mer frequency, TF over GST control) |
| TTCTGC | 1.55 fold enrichment (6-mer frequency, TF over GST control) | 1.4 fold enrichment (6-mer frequency, TF over GST control) | 1.33 fold enrichment (6-mer frequency, TF over GST control) | 1.38 fold enrichment (6-mer frequency, TF over GST control) | 1.43 fold enrichment (6-mer frequency, TF over GST control) | 1.38 fold enrichment (6-mer frequency, TF over GST control) | 1.33 fold enrichment (6-mer frequency, TF over GST control) | 1.47 fold enrichment (6-mer frequency, TF over GST control) |
| GATCCT | 1.3 fold enrichment (6-mer frequency, TF over GST control) | 1.21 fold enrichment (6-mer frequency, TF over GST control) | 1.32 fold enrichment (6-mer frequency, TF over GST control) | 1.84 fold enrichment (6-mer frequency, TF over GST control) | 1.2 fold enrichment (6-mer frequency, TF over GST control) | 1.29 fold enrichment (6-mer frequency, TF over GST control) | 1.25 fold enrichment (6-mer frequency, TF over GST control) | 1.28 fold enrichment (6-mer frequency, TF over GST control) |
| GCTCCT | 1.54 fold enrichment (6-mer frequency, TF over GST control) | 1.61 fold enrichment (6-mer frequency, TF over GST control) | 1.45 fold enrichment (6-mer frequency, TF over GST control) | 1.54 fold enrichment (6-mer frequency, TF over GST control) | 1.43 fold enrichment (6-mer frequency, TF over GST control) | 1.44 fold enrichment (6-mer frequency, TF over GST control) | 1.37 fold enrichment (6-mer frequency, TF over GST control) | 1.5 fold enrichment (6-mer frequency, TF over GST control) |
| AAAGAC | 1.08 fold enrichment (6-mer frequency, TF over GST control) | 1.06 fold enrichment (6-mer frequency, TF over GST control) | 1.12 fold enrichment (6-mer frequency, TF over GST control) | 1.01 fold enrichment (6-mer frequency, TF over GST control) | 1.03 fold enrichment (6-mer frequency, TF over GST control) | 1.03 fold enrichment (6-mer frequency, TF over GST control) | 1.01 fold enrichment (6-mer frequency, TF over GST control) | 1.16 fold enrichment (6-mer frequency, TF over GST control) |
| CTTAAT | 1.27 fold enrichment (6-mer frequency, TF over GST control) | 1.4 fold enrichment (6-mer frequency, TF over GST control) | 1.37 fold enrichment (6-mer frequency, TF over GST control) | 1.25 fold enrichment (6-mer frequency, TF over GST control) | 1.33 fold enrichment (6-mer frequency, TF over GST control) | 1.25 fold enrichment (6-mer frequency, TF over GST control) | 1.27 fold enrichment (6-mer frequency, TF over GST control) | 1.25 fold enrichment (6-mer frequency, TF over GST control) |
| ATTGGT | 1.21 fold enrichment (6-mer frequency, TF over GST control) | 1.24 fold enrichment (6-mer frequency, TF over GST control) | 1.34 fold enrichment (6-mer frequency, TF over GST control) | 1.26 fold enrichment (6-mer frequency, TF over GST control) | 1.27 fold enrichment (6-mer frequency, TF over GST control) | 1.19 fold enrichment (6-mer frequency, TF over GST control) | 1.24 fold enrichment (6-mer frequency, TF over GST control) | 1.13 fold enrichment (6-mer frequency, TF over GST control) |
| AACTCC | 1.36 fold enrichment (6-mer frequency, TF over GST control) | 1.27 fold enrichment (6-mer frequency, TF over GST control) | 1.32 fold enrichment (6-mer frequency, TF over GST control) | 1.33 fold enrichment (6-mer frequency, TF over GST control) | 1.31 fold enrichment (6-mer frequency, TF over GST control) | 1.32 fold enrichment (6-mer frequency, TF over GST control) | 1.34 fold enrichment (6-mer frequency, TF over GST control) | 1.4 fold enrichment (6-mer frequency, TF over GST control) |
